Records with an inconclusive call do not appear. Unmarked numbers belong to inactive results. Calls come from the whole dose curve; as a rule, active = well fitted curve in either direction with a large enough effect (not every such curve was filed as active); inconclusive = small, poorly fitted or top-dose-only effect, or another doubt; inactive = flat fitted curve, though single readings scatter.
Assay: NFAT Signaling Pathway (AID 444);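 note: carbachol stimulus at about its EC50 of 1 µM final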
Conditions: Jurkat NFAT-bla M1, carbachol, beta-lactamase ratio, 5 h
How it was run: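 Read-out: CCF4 FRET ratio (460 nm/530 nm) after 1 h RT dye loading, used for %activity and AC50 from titration series. Cells: Jurkat NFAT-β-lactamase/M1 line, treated with compound plus 1 uM carbachol for 5 h, 37 °C.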
% is set by controls: 0 for no effect and ±100 for the full control effect.

| SMILES | activity change, negative = inhibition (at 7.69 µM (top of the series)) [%] | activity change, negative = inhibition (at 17.2 µM (top of the series)) [%] | activity change, negative = inhibition (at 38 µM (top of the series)) [%] |
| --- | --- | --- | --- |
| NS(=O)(=O)c1ccc(C(=O)O)cc1 | 7.39 | 8.44 | – |
| CN1C(C)(C)CCCC1(C)C | – | -4.12 | 7.41 |

Reference: PubChem BioAssay (NCATS)
